# According to paper PMC11062922 (Nature Chemical Biology, 2023):
# Like-named read-outs stand apart in the source and are kept apart here.
# Experiments:
# [1] = tested on: AAK1; conditions: read-out: apparent Kd, n = 1
# [2] = tested on: AURKA; conditions: read-out: apparent Kd, n = 1
# [3] = compound concentrations:100 nM and 1000 nM (sheet 'Lestaurtinib' of Supplementary Table 1),run:Lestaurtinib_02339_R2,Plate:MR001
# [4] = compound concentrations:100 nM and 1000 nM (sheet 'Lestaurtinib' of Supplementary Table 1),run:Lestaurtinib_02339_R3,Plate:MR001
# [5] = compound concentrations:100 nM and 1000 nM (sheet 'Lestaurtinib' of Supplementary Table 1),run:Lestaurtinib_02367_R1,Plate:MR003
# [6] = compound concentrations:100 nM and 1000 nM (sheet 'Lestaurtinib' of Supplementary Table 1),run:Lestaurtinib_02367_R2,Plate:MR003
# [7] = compound concentrations:100 nM and 1000 nM (sheet 'Lestaurtinib' of Supplementary Table 1),run:Lestaurtinib_02367_R3,Plate:MR003
# [8] = compound concentrations:100 nM and 1000 nM (sheet 'Lestaurtinib' of Supplementary Table 1),run:Lestaurtinib_02381_R3,Plate:MR004
# [9] = compound concentrations:100 nM and 1000 nM (sheet 'Lestaurtinib' of Supplementary Table 1),run:Lestaurtinib_02407_R1,Plate:MR005
# [10] = compound concentrations:100 nM and 1000 nM (sheet 'Lestaurtinib' of Supplementary Table 1),run:Lestaurtinib_02407_R2,Plate:MR005
# [11] = compound concentrations:100 nM and 1000 nM (sheet 'Lestaurtinib' of Supplementary Table 1),run:Lestaurtinib_02407_R3,Plate:MR005
# [12] = compound concentrations:100 nM and 1000 nM (sheet 'Lestaurtinib' of Supplementary Table 1),run:Lestaurtinib_02422_R2,Plate:MR006
# [13] = compound concentrations:100 nM and 1000 nM (sheet 'Lestaurtinib' of Supplementary Table 1),run:Lestaurtinib_02437_R2,Plate:MR007
# [14] = compound concentrations:100 nM and 1000 nM (sheet 'Lestaurtinib' of Supplementary Table 1),run:Lestaurtinib_02438_R1,Plate:MR008
substance,measurement,setting,value
Lestaurtinib,potency estimated from few doses,[1]; [3],85.5 nM
same,potency estimated from few doses,[1]; [4],53.3 nM
same,potency estimated from few doses,"[1]; compound concentrations:100 nM and 1000 nM (sheet 'Lestaurtinib' of Supplementary Table 1),run:Lestaurtinib_02364_R3,Plate:MR002",69.8 nM
same,potency estimated from few doses,[1]; [5],65.4 nM
same,potency estimated from few doses,[1]; [6],78.3 nM
same,potency estimated from few doses,[1]; [7],77.2 nM
same,potency estimated from few doses,"[1]; compound concentrations:100 nM and 1000 nM (sheet 'Lestaurtinib' of Supplementary Table 1),run:Lestaurtinib_02381_R1,Plate:MR004",66.8 nM
same,potency estimated from few doses,[1]; [8],45.5 nM
same,potency estimated from few doses,[1]; [9],63.9 nM
same,potency estimated from few doses,[1]; [10],53.3 nM
same,potency estimated from few doses,[1]; [11],73.1 nM
same,potency estimated from few doses,[1]; [12],18.9 nM
same,potency estimated from few doses,"[1]; compound concentrations:100 nM and 1000 nM (sheet 'Lestaurtinib' of Supplementary Table 1),run:Lestaurtinib_02422_R3,Plate:MR006",72.2 nM
same,potency estimated from few doses,[1]; [13],69.6 nM
same,potency estimated from few doses,[1]; [14],74.4 nM
same,potency estimated from few doses,"[1]; compound concentrations:100 nM and 1000 nM (sheet 'Lestaurtinib' of Supplementary Table 1),run:Lestaurtinib_02438_R2,Plate:MR008",72.4 nM
same,potency estimated from few doses,"[1]; compound concentrations:100 nM and 1000 nM (sheet 'Lestaurtinib' of Supplementary Table 1),run:Lestaurtinib_02443_R1,Plate:MR009",59.8 nM
same,potency estimated from few doses,"[1]; compound concentrations:100 nM and 1000 nM (sheet 'Lestaurtinib' of Supplementary Table 1),run:Lestaurtinib_02443_R2,Plate:MR009",72.4 nM
same,potency estimated from few doses,"[1]; compound concentrations:100 nM and 1000 nM (sheet 'Lestaurtinib' of Supplementary Table 1),run:Lestaurtinib_02473_R1,Plate:MR010",56.2 nM
same,potency estimated from few doses,"[1]; compound concentrations:100 nM and 1000 nM (sheet 'Lestaurtinib' of Supplementary Table 1),run:Lestaurtinib_02473_R3,Plate:MR010",40.1 nM
same,potency estimated from few doses,"[1]; compound concentrations:100 nM and 1000 nM (sheet 'Lestaurtinib' of Supplementary Table 1),run:Lestaurtinib_02482_R1,Plate:MR011",62.4 nM
same,potency estimated from few doses,"[1]; compound concentrations:100 nM and 1000 nM (sheet 'Lestaurtinib' of Supplementary Table 1),run:Lestaurtinib_02482_R2,Plate:MR011",81.9 nM
same,potency estimated from few doses,"[1]; compound concentrations:100 nM and 1000 nM (sheet 'Lestaurtinib' of Supplementary Table 1),run:Lestaurtinib_02482_R3,Plate:MR011",69.5 nM
same,potency estimated from few doses,"[1]; compound concentrations:100 nM and 1000 nM (sheet 'Lestaurtinib' of Supplementary Table 1),run:Lestaurtinib_02487_R1,Plate:MR012",45.5 nM
same,potency estimated from few doses,"[1]; compound concentrations:100 nM and 1000 nM (sheet 'Lestaurtinib' of Supplementary Table 1),run:Lestaurtinib_02487_R2,Plate:MR012",64.8 nM
same,potency estimated from few doses,"[1]; compound concentrations:100 nM and 1000 nM (sheet 'Lestaurtinib' of Supplementary Table 1),run:Lestaurtinib_02487_R3,Plate:MR012",70.8 nM
same,potency estimated from few doses,"[1]; compound concentrations:100 nM and 1000 nM (sheet 'Lestaurtinib' of Supplementary Table 1),run:Lestaurtinib_02496_R1,Plate:MR013",93.7 nM
same,potency estimated from few doses,"[1]; compound concentrations:100 nM and 1000 nM (sheet 'Lestaurtinib' of Supplementary Table 1),run:Lestaurtinib_02496_R2,Plate:MR013",80.9 nM
same,potency estimated from few doses,"[1]; compound concentrations:100 nM and 1000 nM (sheet 'Lestaurtinib' of Supplementary Table 1),run:Lestaurtinib_02566_R1,Plate:MR014",85.4 nM
same,potency estimated from few doses,"[1]; compound concentrations:100 nM and 1000 nM (sheet 'Lestaurtinib' of Supplementary Table 1),run:Lestaurtinib_02566_R2,Plate:MR014",74.9 nM
same,potency estimated from few doses,"[1]; compound concentrations:100 nM and 1000 nM (sheet 'Lestaurtinib' of Supplementary Table 1),run:Lestaurtinib_02572_R1,Plate:MR015",46 nM
same,potency estimated from few doses,"[1]; compound concentrations:100 nM and 1000 nM (sheet 'Lestaurtinib' of Supplementary Table 1),run:Lestaurtinib_02572_R2,Plate:MR015",79.8 nM
same,potency estimated from few doses,"[1]; compound concentrations:100 nM and 1000 nM (sheet 'Lestaurtinib' of Supplementary Table 1),run:Lestaurtinib_02572_R3,Plate:MR015",95.8 nM
same,potency estimated from few doses,"[1]; compound concentrations:100 nM and 1000 nM (sheet 'Lestaurtinib' of Supplementary Table 1),run:Lestaurtinib_02577_R1,Plate:MR016",58.2 nM
same,potency estimated from few doses,"[1]; compound concentrations:100 nM and 1000 nM (sheet 'Lestaurtinib' of Supplementary Table 1),run:Lestaurtinib_02577_R2,Plate:MR016",52.8 nM
same,potency estimated from few doses,"[1]; compound concentrations:100 nM and 1000 nM (sheet 'Lestaurtinib' of Supplementary Table 1),run:Lestaurtinib_02577_R3,Plate:MR016",59.6 nM
same,potency estimated from few doses,"[1]; compound concentrations:100 nM and 1000 nM (sheet 'Lestaurtinib' of Supplementary Table 1),run:Lestaurtinib_02584_R1,Plate:MR017",83.9 nM
same,potency estimated from few doses,"[1]; compound concentrations:100 nM and 1000 nM (sheet 'Lestaurtinib' of Supplementary Table 1),run:Lestaurtinib_02584_R2,Plate:MR017",61 nM
same,potency estimated from few doses,"[1]; compound concentrations:100 nM and 1000 nM (sheet 'Lestaurtinib' of Supplementary Table 1),run:Lestaurtinib_02584_R3,Plate:MR017",88.2 nM
same,potency estimated from few doses,"[1]; compound concentrations:100 nM and 1000 nM (sheet 'Lestaurtinib' of Supplementary Table 1),run:Lestaurtinib_02601_R1,Plate:MR018",68.7 nM
same,potency estimated from few doses,"[1]; compound concentrations:100 nM and 1000 nM (sheet 'Lestaurtinib' of Supplementary Table 1),run:Lestaurtinib_02601_R3,Plate:MR018",47.3 nM
same,potency estimated from few doses,"[1]; compound concentrations:100 nM and 1000 nM (sheet 'Lestaurtinib' of Supplementary Table 1),run:Lestaurtinib_02606_R1,Plate:MR019",69.9 nM
same,potency estimated from few doses,"[1]; compound concentrations:100 nM and 1000 nM (sheet 'Lestaurtinib' of Supplementary Table 1),run:Lestaurtinib_02606_R2,Plate:MR019",73.7 nM
same,potency estimated from few doses,"[1]; compound concentrations:100 nM and 1000 nM (sheet 'Lestaurtinib' of Supplementary Table 1),run:Lestaurtinib_02624_R1,Plate:MR020",52 nM
same,potency estimated from few doses,"[1]; compound concentrations:100 nM and 1000 nM (sheet 'Lestaurtinib' of Supplementary Table 1),run:Lestaurtinib_02624_R2,Plate:MR020",66.6 nM
same,potency estimated from few doses,"[1]; compound concentrations:100 nM and 1000 nM (sheet 'Lestaurtinib' of Supplementary Table 1),run:Lestaurtinib_02624_R3,Plate:MR020",69.8 nM
same,potency estimated from few doses,"[1]; compound concentrations:100 nM and 1000 nM (sheet 'Lestaurtinib' of Supplementary Table 1),run:Lestaurtinib_02724_R1,Plate:MR021",69.4 nM
same,potency estimated from few doses,"[1]; compound concentrations:100 nM and 1000 nM (sheet 'Lestaurtinib' of Supplementary Table 1),run:Lestaurtinib_02741_R2,Plate:MR023",113 nM
same,potency estimated from few doses,"[1]; compound concentrations:100 nM and 1000 nM (sheet 'Lestaurtinib' of Supplementary Table 1),run:Lestaurtinib_02741_R3,Plate:MR023",89.7 nM
same,potency estimated from few doses,"[1]; compound concentrations:100 nM and 1000 nM (sheet 'Lestaurtinib' of Supplementary Table 1),run:Lestaurtinib_02748_R1,Plate:MR024",64.3 nM
same,potency estimated from few doses,"[1]; compound concentrations:100 nM and 1000 nM (sheet 'Lestaurtinib' of Supplementary Table 1),run:Lestaurtinib_02748_R2,Plate:MR024",53.8 nM
same,potency estimated from few doses,"[1]; compound concentrations:100 nM and 1000 nM (sheet 'Lestaurtinib' of Supplementary Table 1),run:Lestaurtinib_02748_R3,Plate:MR024",68.7 nM
same,potency estimated from few doses,"[1]; compound concentrations:100 nM and 1000 nM (sheet 'Lestaurtinib' of Supplementary Table 1),run:Lestaurtinib_02752_R1,Plate:MR025",98.6 nM
same,potency estimated from few doses,"[1]; compound concentrations:100 nM and 1000 nM (sheet 'Lestaurtinib' of Supplementary Table 1),run:Lestaurtinib_02765_R3,Plate:MR026",84.5 nM
same,potency estimated from few doses,"[1]; compound concentrations:100 nM and 1000 nM (sheet 'Lestaurtinib' of Supplementary Table 1),run:Lestaurtinib_02766_R1,Plate:MR027",55 nM
same,potency estimated from few doses,"[1]; compound concentrations:100 nM and 1000 nM (sheet 'Lestaurtinib' of Supplementary Table 1),run:Lestaurtinib_02768_R3,Plate:MR028",80.1 nM
same,potency estimated from few doses,"[1]; compound concentrations:100 nM and 1000 nM (sheet 'Lestaurtinib' of Supplementary Table 1),run:Lestaurtinib_02795_R1,Plate:MR022",81.4 nM
same,potency estimated from few doses,"[1]; compound concentrations:100 nM and 1000 nM (sheet 'Lestaurtinib' of Supplementary Table 1),run:Lestaurtinib_02795_R3,Plate:MR022",154 nM
same,potency estimated from few doses,"[1]; compound concentrations:100 nM and 1000 nM (sheet 'Lestaurtinib' of Supplementary Table 1),run:Lestaurtinib_02802_R1,Plate:MR029",67.9 nM
same,potency estimated from few doses,"[1]; compound concentrations:100 nM and 1000 nM (sheet 'Lestaurtinib' of Supplementary Table 1),run:Lestaurtinib_02802_R2,Plate:MR029",50.7 nM
same,potency estimated from few doses,"[1]; compound concentrations:100 nM and 1000 nM (sheet 'Lestaurtinib' of Supplementary Table 1),run:Lestaurtinib_02896_R1,Plate:MR030",73.7 nM
same,potency estimated from few doses,"[1]; compound concentrations:100 nM and 1000 nM (sheet 'Lestaurtinib' of Supplementary Table 1),run:Lestaurtinib_02896_R3,Plate:MR030",71.3 nM
same,potency estimated from few doses,"[1]; compound concentrations:100 nM and 1000 nM (sheet 'Lestaurtinib' of Supplementary Table 1),run:Lestaurtinib_03172_R2,Plate:MR031",56 nM
same,potency estimated from few doses,"[1]; compound concentrations:100 nM and 1000 nM (sheet 'Lestaurtinib' of Supplementary Table 1),run:Lestaurtinib_03172_R3,Plate:MR031",66.8 nM
same,potency estimated from few doses,"[1]; compound concentrations:100 nM and 1000 nM (sheet 'Lestaurtinib' of Supplementary Table 1),run:Lestaurtinib_03252_R1,Plate:MR032",96.3 nM
same,potency estimated from few doses,"[1]; compound concentrations:100 nM and 1000 nM (sheet 'Lestaurtinib' of Supplementary Table 1),run:Lestaurtinib_03260_R1,Plate:MR033",73.1 nM
same,potency estimated from few doses,"[1]; compound concentrations:100 nM and 1000 nM (sheet 'Lestaurtinib' of Supplementary Table 1),run:Lestaurtinib_03260_R2,Plate:MR033",77.8 nM
same,potency estimated from few doses,"[2]; compound concentrations:100 nM and 1000 nM (sheet 'Lestaurtinib' of Supplementary Table 1),run:Lestaurtinib_02339_R1,Plate:MR001",20 nM
same,potency estimated from few doses,[2]; [3],18 nM
same,potency estimated from few doses,[2]; [4],18.4 nM
same,potency estimated from few doses,"[2]; compound concentrations:100 nM and 1000 nM (sheet 'Lestaurtinib' of Supplementary Table 1),run:Lestaurtinib_02364_R2,Plate:MR002",21.3 nM
same,potency estimated from few doses,[2]; [5],16.3 nM
same,potency estimated from few doses,[2]; [6],18.4 nM
same,potency estimated from few doses,[2]; [7],18.1 nM
same,potency estimated from few doses,[2]; [8],17.5 nM
same,potency estimated from few doses,[2]; [9],16.3 nM
same,potency estimated from few doses,[2]; [10],18.3 nM
same,potency estimated from few doses,[2]; [11],18.2 nM
same,potency estimated from few doses,"[2]; compound concentrations:100 nM and 1000 nM (sheet 'Lestaurtinib' of Supplementary Table 1),run:Lestaurtinib_02422_R1,Plate:MR006",15.3 nM
same,potency estimated from few doses,[2]; [12],7.4 nM
same,potency estimated from few doses,"[2]; compound concentrations:100 nM and 1000 nM (sheet 'Lestaurtinib' of Supplementary Table 1),run:Lestaurtinib_02437_R1,Plate:MR007",20.9 nM
same,potency estimated from few doses,[2]; [13],21.8 nM
same,potency estimated from few doses,"[2]; compound concentrations:100 nM and 1000 nM (sheet 'Lestaurtinib' of Supplementary Table 1),run:Lestaurtinib_02437_R3,Plate:MR007",3.54 nM
same,potency estimated from few doses,[2]; [14],15.4 nM
